PubChem BioAssay (NCI)
This is part of a sample that, as a whole, favours compounds with a hit. Of some 83,000 tested, about 20% had one in any assay.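 96-well plates, one dose, 48 hours. Percent growth reported; active if below 10.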 Values without a mark were called inactive. Active and inactive are the calls of the source.

Tests used:
Assay in all cases: NCI-60 one-dose screen, 48 h (100 = growth as untreated, 0 = no growth, -100 = all killed)
Conditions in all cases: 10 µM unless noted
[1] = tested on: BT-549 breast
[2] = tested on: MDA-MB-435 melanoma
[3] = tested on: SW-620 colon
[4] = tested on: MCF7 breast
[5] = tested on: HCT-116 colon
[6] = tested on: HCC-2998 colon
[7] = tested on: KM12 colon

Row | SMILES | growth [1] [%] | growth [2] | growth [3] [%] | growth [4] [%] | growth [5] | growth [6] [%] | growth [7] [%]
1 | CCN1C(=O)/C(=c2\sc3n(c2=O)C2C(NN=3)N(CC)C(=S)N2CC)c2ccccc21 (stereo unspecified) | 98.8 | 88.4% | 102 | 82.8 | 103% | 104 | 102
2 | CCN1C(=O)N(CC)C2C1NN=c1s/c(=C\c3cccc(F)c3)c(=O)n12 (stereo unspecified) | 17.1 | -34.1% (active) | 28.5 | 20 | 6.81% (active) | 19.5 | 11.2
3 | COc1ccc(NC(=O)/N=c2\oc3c(OC)cccc3cc2-c2cc3ccccc3[nH]2)cc1 | 81.9 | 82.6% | 70.3 | 70.1 | 28.1% | 95.5 | 63.1
4 | C#CCN1C(=O)/C(=c2\sc3n(c2=O)NC2C(N=3)N(CC)C(=O)N2CC)c2ccccc21 (stereo unspecified) | 83.4 | -26.6% (active) | 41 | 42.2 | 27% | 100 | 46.8
5 | COc1ccc(/C=C2\Oc3cc(OCCN4CCCC4)ccc3C2=O)c(OC)c1 | 94.2 | 94.3% | 79.2 | 85.1 | 41.3% | 98.2 | 74.3
6 | COc1ccc(/C=c2\sc3n(c2=O)C2C(NN=3)N(C)C(=O)N2C)cc1 (stereo unspecified) | 75.3 | -60.6% (active) | 23.5 | 22.7 | 22.5% | 54.9 | 22.8
7 | COc1cc(CCn2nnc3c(Nc4ccc(N5CCOCC5)cc4)ncnc32)cc(OC)c1 | – | 68.2% | 90.8 | 102 | 101% | 99.7 | 81.6
8 | CCN1C(=O)N(CC)C2C1NN=c1s/c(=C\c3ccccn3)c(=O)n12 (stereo unspecified) | 80 | -62.1% (active) | 23.7 | 22.5 | 23.6% | 65.8 | 26
9 | COc1ccc(OC)c(/C=C2\Oc3cc(OCCN4CCCC4)ccc3C2=O)c1 | 95.7 | 97% | 81.4 | 88.1 | 69% | 98.7 | 85.4
10 | Cc1oc2nc[nH]c(=O)c2c1C(=O)/C=C/c1ccc(Cl)cc1Cl | 73.8 | 57.2% | 31.2 | 39 | 36.3% | 102 | 52.1
11 | c1ccn2nnnc2c1 | 67.2 | 99.5% | 106 | 93.1 | 87.5% | 91.6 | 99.5
12 | NC(=S)NN=C1CCCCC1 | 85.6 | 88.8% | 69.1 | 15.9 | 8.08% (active) | 105 | 107
13 | CCN(Cc1ccccc1)c1ccc(SC#N)cc1 | 71.5 | 98.6% | 83.8 | 75.3 | 43.7% | 94.1 | 41.3
14 | Nc1c(C(=O)Nc2cccc([N+](=O)[O-])c2)sc2nc3c(cc12)C(O)CCC3 (stereo unspecified) | 58.1 | -22.9% (active) | 37.9 | 15.2 | 24.1% | 87.6 | 33.4
15 | Oc1ccc(N=Cc2ccccc2)cc1 | 70.7 | 97.8% | 99.9 | 84.8 | 60.8% | 100 | 91.3
16 | FC(F)(F)c1cccc(-n2nnc3cnc(Nc4ccc(N5CCCCC5)cc4)nc32)c1 | – | 37.5% | 35.7 | 71.2 | 4.87% (active) | 88.3 | 65.8
17 | c1ccc(CCn2nnc3c(Nc4ccc(N5CCOCC5)cc4)ncnc32)cc1 | – | 23.8% | 62.8 | 89.1 | 54% | 105 | 53.2
18 | CC(=O)OCC1OC(OCC2OC(OC(C)=O)C(OC(C)=O)C(OC(C)=O)C2OC(C)=O)C(OC(C)=O)C(OC(C)=O)C1OC(C)=O (stereo unspecified) | 100 | 104% | – | 94.9 | 99% | 96.2 | 108
19 | Cc1cc(Nc2nc(-c3ccncc3)nc3ccccc23)n[nH]1 | 82.7 | 40.3% | 78.3 | 40.2 | 39.3% | 72 | 18.8
20 | COc1ccc(NC(=S)/N=c2\oc3c(OC)cccc3cc2-c2cc3ccccc3[nH]2)cc1 | 90.4 | 77.2% | 84.3 | 81 | 64.7% | 101 | 73.2
